Screening data as filed in PubChem BioAssay.
GRK2 inh: compounds blocking aptamer binding on GRK2 – biochemical, human GRK2, bead flow cytometry, HTS, primary screen; Beta-adrenergic receptor kinase 1 (Homo sapiens), P25098; actives 0.59% (n = 330,000); inhibition of aptamer binding, % at 10 µM; FAM-aptamer displacement from GRK2;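 active = inhibition of aptamer binding above 40%, roughly 3 SD of noise, on plates passing a quality check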;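 also: median bead fluorescence of bound FAM aptamer so fluorescent compounds give negative values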
Neddylation inh: inhibitors of cullin neddylation, primary screen, biochemical, TR-FRET, uHTS, NAE and Ubc12 | inhibition, % at 25 µM | actives 0.58% (n = 360,000); in the data active = inhibition above about 36%
HDAC3 inhib: HDAC3 deacetylase inhibitors, primary screen, biochemical, fluorescence, cell-free homogeneous; Histone deacetylase 3 (Homo sapiens), O15379; recombinant HDAC3, fluorogenic peptide/trypsin coupled; inhibition, % at 8.3 µM; actives 0.15% (n = 320,000); AID 2718, 2010; in the data active = inhibition above about 26%, passing the limit was not always enough; inconclusive = no clear call, values can overlap the other calls
Target sequence (O15379 whole entry, looked up): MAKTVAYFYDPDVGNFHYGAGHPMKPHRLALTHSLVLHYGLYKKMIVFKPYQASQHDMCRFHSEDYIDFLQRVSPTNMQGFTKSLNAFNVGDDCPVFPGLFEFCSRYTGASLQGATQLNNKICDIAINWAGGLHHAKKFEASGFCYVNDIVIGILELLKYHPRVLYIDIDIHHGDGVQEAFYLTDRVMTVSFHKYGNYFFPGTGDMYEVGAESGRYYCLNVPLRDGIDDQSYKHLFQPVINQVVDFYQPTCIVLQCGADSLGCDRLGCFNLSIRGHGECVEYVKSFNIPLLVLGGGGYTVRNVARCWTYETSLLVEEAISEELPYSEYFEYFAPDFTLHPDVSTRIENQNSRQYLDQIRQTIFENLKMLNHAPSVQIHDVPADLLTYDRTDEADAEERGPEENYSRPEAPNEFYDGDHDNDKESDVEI
Cardio protect: cardioprotection against H2O2-induced cell death, primary screen, uHTS, H9c2 cells, ATPLite luminescence; H9c2 cardiomyocytes, H2O2 injury protection, 2 h; protection from H2O2 cell death, % at 20 µM; actives 0.63% (n = 360,000);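 active = compounds giving at least 50% protection of heart cells from peroxide-induced death in the single-dose screen, raw or plate-pattern-corrected value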;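 also: 0% = DMSO wells with peroxide and 100% = DMSO wells without peroxide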
Neddyl inh conf: blockade of NEDD8 conjugation to cullin – biochemical, TR-FRET, single concentration, confirmation; shares compounds with Neddylation inh; TR-FRET cullin neddylation biochemical assay; calls only at 25 µM; actives 13% (n = 1,800); AID 652217, 2013; in the data active = inhibition above about 40%;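 also: neddylation substrate is the cullin 1 ring ligase complex with SKP2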
* = called active by the depositor; i = inactive; ? = inconclusive; / = no result given; + = active, no number. Hits are enriched below; roughly 1.8% of the tested compounds scored in any of these assays.

SMILES	GRK2 inh	Neddylation inh	HDAC3 inhib	Cardio protect	Neddyl inh conf
c1coc(CNc2nc(N3CCCCC3)nc3ccccc23)c1	0.0	38.1*	-10.8	-17.4	i
O=C(NNC1=Nc2ccccc2SC1)c1cccc([N+](=O)[O-])c1	2.0	43.0*	-3.0	44.6	i
COCOc1ccc(C=O)c(O)c1	0.0	-1.3	1.6	-0.6	/
C=CCCC(=O)NC1CCCc2c1cnn2-c1ccccc1F (stereo unspecified)	1.0	2.3	-4.7	-0.7	/
CS(=O)(=O)Nc1ccc(-c2ccc3nccn3c2)cc1	/	10.7	/	51.7*	/
CCc1c(C(=O)N/N=C/c2ccc(OCc3ccc(F)cc3)c(OC)c2)nnn1-c1nonc1N	0.0	42.9*	2.7	-0.4	i
O=C(Nc1nnc(-c2ccc(F)cc2)o1)c1ccc(S(=O)(=O)N2CCOCC2)cc1	0.0	7.6	7.1	28.4	/
O=[N+]([O-])c1cc([N+](=O)[O-])c(Oc2ccc(Br)cc2Br)cc1NN1CCCCC1	2.0	-19.1	-14.5	-9.5	/
CCN(CC)CCCNc1nc(C)cc(COC)c1C#N	0.0	43.2*	-29.6	13.0	i
CN(C(=O)c1cccc(NC(=O)Cc2ccc(NC(=O)C3CCN(C(=O)C4CCCC4)CC3)cc2)c1)C1CC1	/	-1.9	/	-5.3	/
COc1ccc(-c2cc(C(=O)N3CCN(c4ccccc4O)CC3)c3ccccc3n2)cc1OC	0.0	54.4*	-0.2	31.9	+
CC(C)(C)NC(=O)C(c1ccnc2ccccc12)n1c(=O)c(-c2ccccc2)nc2ccccc21 (stereo unspecified)	/	45.2*	/	/	i
CN(C)S(=O)(=O)c1ccc(C(=O)Nc2nnc(-c3cccs3)o2)cc1	2.0	10.8	2.5	17.0	/
COc1ccccc1-c1oc2ccccc2c1C#CC(C)(C)O	2.0	/	-7.8	-1.8	/
COc1cc(/C=N/NC(=O)c2cc(-c3ccc4c(c3)OCO4)n[nH]2)ccc1O	1.0	32.0	14.3	73.6*	/
COC(=O)CSc1nc(N2CCOCC2)c2c(c1C#N)CC(C)(C)OC2	0.0	14.1	-5.4	3.0	/
Nc1c(Cl)cc(Cl)cc1C(=O)OCC(=O)N1CCCC1=O	0.0	46.9*	-9.3	2.0	i
Cc1ccccc1OCC(=O)NCC(c1cccs1)N1CCOCC1 (stereo unspecified)	3.0	-0.2	-0.7	-1.1	/
O=C(CSc1cccc2cccnc12)Nc1cc(C(=O)O)cc(C(=O)O)c1	1.0	48.6*	-6.7	2.8	+
COc1ccc(-c2cc(C(=O)N(C)CCc3ccc(OC)c(OC)c3)c3ccccc3n2)cc1	3.0	45.5*	-16.2	10.5	i
CCN1C(=O)c2cccc3c(S(=O)(=O)Nc4ncccc4C)ccc1c23	7.0	51.4*	5.0	3.7	/
O=C(Nc1cccc2nsnc12)c1cccs1	0.0	/	5.6	0.9	i
COc1ccc(NC(=O)CN(C)C(=O)/C=C/c2cn(-c3ccccc3)nc2-c2cccs2)cc1	0.0	44.3*	?	2.4	i
COc1ccc(C(=O)NC(=S)NNC(=O)c2c(-c3ccccc3)noc2C)cc1OC	0.0	-13.5	0.3	10.0	/
S=C(Nc1ccc2nc(-c3ccccn3)c(-c3ccccn3)nc2c1)N1CCOCC1	0.0	46.7*	7.1	10.0	i
SMILES	GRK2 inh	Neddylation inh	HDAC3 inhib	Cardio protect	Neddyl inh conf
O=C(N/N=C/c1ccc([N+](=O)[O-])o1)c1ccncc1	2.0	43.3*	-0.7	4.6	i
CCCCn1nnnc1C(c1ccccc1)N1CCN(C(=O)c2ccco2)CC1 (stereo unspecified)	/	10.4	/	/	/
O=C(Nc1ccc(Cl)cc1)P(=O)(O)c1ccccc1	/	-3.9	/	-0.8	/
CCN(CC)CCCN(Cc1cc2cc3c(cc2[nH]c1=O)OCO3)C(=S)NCc1ccco1	0.0	41.3*	-4.3	18.4	i
COc1ccc(Cn2nnnc2C(c2ccccc2)N2CCN(C3CCCC3)CC2)cc1 (stereo unspecified)	/	3.5	/	3.6	/
Cc1onc(-c2ccccc2)c1C(=O)NC(=S)NNC(=O)c1cccnc1	0.0	0.2	6.2	6.4	/
COc1cc(NC(=S)NC(C)(C)C)c(OC)cc1Cl	0.0	-3.6	0.0	-6.1	/
C[C@H](O)C(=O)C1=Nc2c(nc(N)[nH]c2=O)NC1	0.0	54.6*	-23.7	-7.3	i
CN(C)S(=O)(=O)n1cc(/C=C(\NC(=O)c2ccccc2)C(=O)NCCN2CCOCC2)c2ccccc21	0.0	-7.8	1.3	7.1	/
CCOC(=O)c1cccc(N2C(=O)C3C(C2=O)C2C=CC3C23CC3)c1 (stereo unspecified)	4.0	-2.8	-1.1	12.1	/
CCN(C(=O)Cn1cnc2ccccc2c1=O)C1CCS(=O)(=O)C1 (stereo unspecified)	1.0	1.9	-2.7	2.7	/
COc1ccc(NC2CCCN(C(=O)CN3CCOC3=O)C2)cc1 (stereo unspecified)	4.0	2.9	6.7	-2.5	/
CN(C)CCCN(C(=O)c1ccc([N+](=O)[O-])o1)c1nc2cc3c(cc2s1)OCO3	55.0*	-10.4	14.1	-4.3	/
CCCCCN(C(=O)CCC(=O)OCC(=O)N1CCCCC1C)c1c(N)n(CCCC)c(=O)[nH]c1=O (stereo unspecified)	0.0	5.7	-1.9	5.2	/
CC(=O)Nc1c(C#N)c(-c2ccccc2)c(C#N)c(=O)n1-c1ccc(C)cc1	/	7.8	/	0.0	/
COc1ccc(NS(=O)(=O)c2cccc(C(=O)NNC(=O)c3ccccc3OC)c2)cc1	5.0	6.3	-7.9	-5.7	/
Cc1[nH]n(-c2ccccc2)c(=O)c1C=Nc1cccc(F)c1	0.0	-20.7	3.1	3.7	/
CCCN(CCC)CCCNC(=O)c1cn(CCOC)c(=O)c2c1c1ccccc1n2C	0.0	38.3*	-9.4	14.7	i
COc1ccc(-c2[nH]ncc2/C=C(/C#N)C(=O)NC2CCCCCC2)cc1	1.0	40.8*	-5.0	11.1	i
COc1ccc(-c2csc(NC(=O)c3cc(-c4cccs4)nc4ccccc34)n2)c(OC)c1	1.0	43.6*	-6.6	-1.5	i
COCCN(Cc1ccccc1)C(=O)Cc1ccc(OC)c(S(=O)(=O)N2CCOCC2)c1	0.0	10.6	1.3	-1.4	/
NNC(=O)c1oc2nc(-c3ccco3)cc(-c3ccco3)c2c1N	1.0	-5.8	1.7	33.2	/
COc1cc(NC(=O)c2cc3c(C)nc4ccccc4c3o2)cc(OC)c1OC	1.0	18.9	3.7	66.3*	/
CCN(CC)C(=O)Cn1cc(S(=O)(=O)CC(=O)Nc2ccccc2F)c2ccccc21	4.0	2.8	2.6	7.6	/
Cc1cc(C)cc(-n2ccn(CC(=O)NCCc3ccccc3)c(=O)c2=O)c1	2.0	-6.8	-6.3	2.3	/
CCNC(=S)N(Cc1ccco1)Cc1cc2cc3c(cc2[nH]c1=O)OCCO3	4.0	6.0	-3.9	8.4	/
